The text below walks through data of PubChem BioAssay (EPA / NIEHS).

A short description of assay [1]: CCTE_Simmons_MITO_inhib_resp_rate: CCTE's HepG2 Seahorse XF Respirometric Screening Assay at Inhibited Respiratory State [full ETC block], Simmons Lab (AID 2284006). The settings on record: actives raise or lower the signal. Put shortly: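 Inhibited respiration was taken as HepG2 oxygen consumption after rotenone/antimycin A, which followed test-compound and FCCP injections. Chemicals were tested at seven final concentrations from 125 nM to 100 uM. Activity was fitted bidirectionally relative to DMSO.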

A short description of assay [2]: CCTE_Simmons_MITO_viability: CellTiter-Glo Viability Assessment for CCTE's HepG2 Seahorse XF Respirometric Screening Assay [post-hoc], Simmons Lab (AID 2284007; active = hit-call score of the fitted dose curve at least 0.9, where 1 is the maximum;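 as to AC50: cells exposed to chemical for 90 min before the ATP read; actives lower ATP signal relative to DMSO baseline meaning reduced viability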). The method, boiled down:
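HepG2 cells; test chemical 7 conc. (125 nM–100 uM final) × 90 min; then luminescent ATP detection. DMSO vehicle. Positive control dichlone, 8 conc. from 10 nM to 100 uM final. Loss-of-signal endpoint.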
For orientation: In ATP-based viability assays light output follows the ATP content of the culture.

Assay [3] is described as follows: CCTE_Harrill_HTTr_Viability_MCF7: CCTE's 6-hour Cell Viability Assessment for the High-Throughput Transcriptomics (HTTr) Platform, in MCF-7 cells cultured in DMEM + 10% fetal bovine serum, Harrill Lab (AID 2284010). Put shortly:
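Viability measured through PI dye exclusion by high-content imaging at 6 h post-dosing.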

Assay [4] is described as follows: CCTE_Harrill_HTTr_Apoptosis_MCF7: CCTE's 6-hour Apoptosis Assessment for the High-Throughput Transcriptomics (HTTr) Platform, in MCF-7 cells cultured in DMEM + 10% fetal bovine serum, Harrill Lab (AID 2284011). The method, boiled down:
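Apoptosis in MCF-7 cells grown in DMEM with 10% fetal bovine serum was scored after a six hour exposure by high content imaging of caspase-3/7 activation (CellEvent Caspase 3/7 Green), with DMSO serving as negative control and baseline.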

The nature of assay [5]: CCTE_Harrill_HTTr_CellCount_MCF7: CCTE's Cell Proliferation Assessment for the High-Throughput Transcriptomics (HTTr) Platform, Harrill Lab (AID 2284012; active = hit-call score of the fitted dose curve at least 0.9, where 1 is the maximum;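 also: count of Hoechst-stained nuclei per well by high-content imaging in MCF-7 cells; cells exposed to compound for six hours; intended direction is loss of nuclei count meaning fewer cells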). The method, boiled down:
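Nuclei counting (Hoechst, high content imaging) in MCF-7 after a 6 h treatment at eight concentrations. Activity fitted bidirectionally, DMSO as negative control.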

Assay [6] can be described thus: CCTE_Shafer_MEA_acute_spike_number: CCTE's Neural Acute Assay for Total Number of Spikes, Shafer Lab (AID 2284008).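 As to AC50: curve fitted for decrease in spike count so AC50 reflects inhibitors.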 The method, boiled down:
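Using an adaptive detector set to 8x rms noise, spikes were counted in 40-min windows before and after compound addition (0.03-40 uM) to rat cortical networks at 37 C; the well-level change from baseline was analysed relative to DMSO.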

The nature of assay [7]: CCTE_Shafer_MEA_acute_firing_rate_mean: CCTE's Neural Acute Assay for Mean Firing Rate, Shafer Lab (AID 2284009).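 Also: analyzed for loss of signal so actives lower firing rate relative to DMSO.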 The method, boiled down:
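Percent change in well-mean firing rate was derived from extracellular spikes detected at 8x rms noise (300-5000 Hz band-pass) before and after a 40-min compound exposure. Cultures were primary rat cortical neurons, tested at 0.03-40 uM.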

Assay [8] is described as follows: CCTE_Shafer_MEA_acute_burst_number: CCTE's Neural Acute Assay for Single-Electrode Bursts, Shafer Lab (AID 2284013). Put shortly:
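Spontaneous network activity of primary rat cortical neurons was recorded extracellularly on microelectrode arrays at 37 C, with 40-min periods before and during exposure to 0.03-40 uM compound on DIV 13 or 15.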

Assay [9] is described as follows: CCTE_Shafer_MEA_acute_burst_duration_mean: CCTE's Neural Acute Assay for Mean Burst Duration, Shafer Lab (AID 2284014).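 Also: hits are decreases in mean burst duration relative to DMSO controls.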 The method, boiled down:
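Read-out is the per-well percent change in mean burst duration (first to last spike within a single-electrode burst) between 40-min recordings before and after compound. Cultures were primary rat cortical neurons on MEAs, dosed at 0.03-40 uM on DIV 13 or 15.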

A short description of assay [10]: CCTE_Shafer_MEA_acute_per_burst_spike_number_mean: CCTE's Neural Acute Assay for Average Number of Spikes Per Burst, Shafer Lab (AID 2284015).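 Also: hits are decreases in mean spikes per burst versus baseline.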 Put shortly:
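Percent change in mean spikes per single-electrode burst is compared between a 40 min baseline and a 40 min recording with compound (0.03-40 uM). Cultures were rat cortical neurons on MEA plates at DIV 13 or 15, recorded at 37 C, with DMSO as the negative control.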

A short description of assay [11]: CCTE_Shafer_MEA_acute_interburst_interval_mean: CCTE's Neural Acute Assay for Mean Interburst Interval, Shafer Lab (AID 2284016).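 Also: percent change of mean interburst interval versus each well's own pre-dose baseline; curves fitted for decrease in interburst interval relative to DMSO.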 Put shortly: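 Percent change in mean single-electrode interburst interval was calculated per well from 40 min recordings before and after compound (0.03-40 uM). Recordings were made at 37 C on rat cortical cultures at DIV 13 or 15, with spikes detected at 8x rms threshold.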

Assay [12] is described as follows: CCTE_Shafer_MEA_acute_burst_percentage_mean: CCTE's Neural Acute Assay for Percentage of Spikes in a Burst, Shafer Lab (AID 2284017).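 As to AC50: curve fitted for loss of signal so potency reflects decreased burst percentage.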 The method, boiled down: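 Well-level mean burst percentage from a 40-min recording after compound (0.03-40 uM) expressed as percent change from a 40-min baseline at 37C. Cultures: primary rat cortical neurons on MEA, dosed on DIV 13 or 15; fitted downward relative to DMSO.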

Assay [13] is described as follows: CCTE_Shafer_MEA_acute_burst_percentage_std: CCTE's Neural Acute Assay for Standard Deviation of Burst Percentage, Shafer Lab (AID 2284018).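 Also: fitted in the negative direction so actives lower burst percentage SD.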 Put shortly: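 Value is percent change from baseline in the across-electrode SD of spikes-in-bursts percentage, wells with >/= 10 active electrodes. Acute 40-min exposure to 0.03-40 uM on DIV 13 or 15 rat cortical cultures, recorded at 37 C after 40-min baseline.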

A short description of assay [14]: CCTE_Shafer_MEA_acute_per_network_burst_spike_number_mean: CCTE's Neural Acute Assay for Average Number of Spikes in a Network Burst, Shafer Lab (AID 2284019).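 As to AC50: curve fitted for loss of signal so actives reduce spikes per network burst.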 Put shortly: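 Read-out is mean spike count per network burst, taken as percent change between a 40-min pre-exposure and a 40-min post-exposure recording per well. Rat primary cortical neurons on MEAs at 37 C, DIV 13 or 15; compounds at 0.03-40 uM.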

Assay [15] in a line: CCTE_Shafer_MEA_acute_per_network_burst_spike_number_std: CCTE's Neural Acute Assay for Standard Deviation of Number of Spikes in a Network Burst, Shafer Lab (AID 2284020).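 Also: fitted for decrease in spike-number SD versus DMSO so actives lower it.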 The method, boiled down: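 Spontaneous network activity of primary rat cortical neurons is recorded extracellularly before and after a 40-min compound exposure (0.03-40 uM) at 37 C. The endpoint is the well's percent change in burst spike-number SD.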

The nature of assay [16]: CCTE_Shafer_MEA_acute_per_network_burst_electrodes_number_mean: CCTE's Neural Acute Assay for Mean Number of Electrodes in a Network Burst, Shafer Lab (AID 2284021).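 Also: curves fitted for decreases only so hits reduce electrodes per burst.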 The method, boiled down:
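Percent change from baseline in average electrode count per network burst, rat cortical cultures on 48-well MEAs; 40-min recordings each side of exposure, DIV 13 or 15; threshold 8x rms noise; DMSO as negative control.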

Assay [17] in a line: CCTE_Shafer_MEA_acute_network_burst_percentage: CCTE's Neural Acute Assay for Percentage of Network Bursts, Shafer Lab (AID 2284022).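 Also: curves fitted for loss so actives lower network burst percentage.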 Put shortly:
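On DIV 13 or 15, at least three wells of rat cortical neurons per compound are dosed at 0.03-40 uM. Spontaneous firing is detected at 8x rms noise for 40 min before and after dosing at 37 C. The percent change in network-burst spike share is reported.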

The nature of assay [18]: CCTE_Shafer_MEA_acute_cross_correlation_area: CCTE's Neural Acute Assay for Area of Cross Correlation, Shafer Lab (AID 2284024).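 Also: area under pooled inter-electrode spike cross-correlation near zero lag as percent change from own baseline; curves fitted for loss of cross-correlation area so actives lower synchrony.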 Put shortly:
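Extracellular recordings from cultured rat cortical neurons measure network synchrony as cross-correlation area; each well's post-compound value (0.03-40 uM, 40 min) is compared with its own 40 min baseline to give percent change.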

Inconclusive results are not listed. The source made the active and inactive calls. The calls were made as follows, unless noted: active = hit-call score of the fitted dose curve at least 0.9, where 1 is the maximum; inactive = score below 0.9.

For the compound `CCCCCCCCCCCC[N+](C)(C)C`, the result in assay [1], in assay [2], in [3], in assay [4] and in [5] was inactive.

As for `CN1C(=O)N(c2ccccc2Br)Cc2cnc(Nc3ccc4c(c3)OCC(CO)O4)nc21` (centres undefined), the result in assay [1], in [3], in [4] and in assay [5] was inactive. Further, the AC50 in assay [2] is 33.7 µM (active).

Turning to `COc1cc(C(=O)NC2CCN(C)CC2)ccc1Nc1ncc2c(n1)N(C1CCCC1)CC(F)(F)C(=O)N2C`, the AC50 in [6] is 7.05 µM (active); in [7] it was 7.05 µM (active); in assay [9] it was 1.85 µM (active); in assay [10], 29.9 µM (active); in assay [11], 3.83 µM (active); in assay [12], 15 µM (active). Further, the AC50 in assay [14] is 3.69 µM (active); in assay [15] it was 15.2 µM (active); in [16], 5.23 µM (active); in assay [17] it was 10.5 µM (active). Besides, the outcome in assay [3], in assay [4], in assay [5], in [8], in assay [13] and in assay [18] was inactive.

As to `Clc1ccccc1C(c1ccccc1)(c1ccccc1)n1ccnc1`, the AC50 was 5.01 µM (active) in assay [6]; 5.03 µM (active) in [7]; 3.26 µM (active) in assay [8]; 5.84 µM (active) in assay [10]; 7.02 µM (active) in assay [12]; 9.25 µM (active) in assay [13]. The AC50 in assay [15] was 6.71 µM (active); in assay [16] it was 2.24 µM (active); in [17], 5 µM (active). Moreover, the result in [3], in assay [4], in assay [9], in [11], in assay [14] and in assay [18] was inactive.

On to `CCN(Cc1cccc(S(=O)(=O)O)c1)c1ccc(C(=C2C=CC(=[N+](CC)Cc3cccc(S(=O)(=O)O)c3)C=C2)c2ccccc2S(=O)(=O)[O-])cc1`, for which the compound was called inactive in assay [6], in [7], in assay [3], in assay [4], in assay [5] and in [8]. Moreover, the result in [9], in assay [10], in [11], in assay [12], in assay [13] and in assay [14] was inactive. Besides, the compound was called inactive in [15], in assay [16], in assay [17] and in assay [18].

As to `CC(C)(c1cc(Br)c(O)c(Br)c1)c1cc(Br)c(O)c(Br)c1`, the outcome in assay [1], in assay [2], in [6], in assay [7], in [3] and in assay [4] was inactive. In addition, the compound was called inactive in [8], in assay [9], in assay [10], in assay [11], in [13] and in assay [14]. In addition, the compound was classed as inactive in [15], in assay [16], in [17] and in [18]. For the same compound, in [12], the AC50 is 19.1 µM (active).

As for `CC(=O)N1CCN(c2ccc(OC[C@H]3CO[C@](Cn4ccnc4)(c4ccc(Cl)cc4Cl)O3)cc2)CC1`, the figures for the half-maximal activity concentration (AC50) in [1], in [12] and in assay [13] were 9.46 µM (active), 33 µM (active) and 32.9 µM (active), respectively. Besides, the compound was classed as inactive in assay [2], in assay [6], in assay [7], in assay [3], in assay [4] and in [5]. The call in [8], in assay [9], in assay [10], in assay [11], in assay [14] and in [15] was inactive. The compound was classed as inactive in assay [16], in [17] and in assay [18].

For `CN(C)C(=O)C1(N2CCCCC2)CCN(CC[C@@]2(c3ccc(Cl)c(Cl)c3)CN(C(=O)c3ccccc3)CCO2)CC1`, the outcome in assay [1], in assay [3], in assay [4], in assay [5], in assay [11] and in assay [13] was inactive. Besides, in [18], the call was inactive. The AC50 was 3.26 µM (active) in assay [6]; 3.28 µM (active) in assay [7]; 2.11 µM (active) in assay [8]; 1.81 µM (active) in assay [9]; 2.5 µM (active) in assay [10]; 19.4 µM (active) in assay [12]. The AC50 in assay [14] is 2.5 µM (active); in assay [15], 20.4 µM (active); in [16] it was 22.4 µM (active); in [17], 17.8 µM (active).

For the compound `Cc1cn([C@H]2C[C@H](N=[N+]=[N-])[C@@H](CO)O2)c(=O)[nH]c1=O`, the compound was called inactive in assay [6], in [7], in assay [3], in assay [4], in assay [5] and in assay [8]. For the same compound, the call in assay [9], in assay [10], in assay [11], in [12], in assay [13] and in [14] was inactive. For the same compound, the outcome in assay [15], in [16], in assay [17] and in [18] was inactive.

Take `Cc1cc(F)ccc1-c1cc(N2CC[C@@H](O)[C@H]2CO)ncc1N(C)C(=O)C(C)(C)c1cc(C(F)(F)F)cc(C(F)(F)F)c1`: the result in assay [1], in assay [2], in assay [3], in [4] and in assay [5] was inactive.

Take `CCCCOC(=O)c1ccc(O)cc1`: the outcome in assay [1], in assay [2], in assay [6], in assay [7], in assay [3] and in assay [4] was inactive. The compound was classed as inactive in assay [5], in assay [8], in assay [9], in assay [10], in [13] and in assay [14]. In addition, the compound was called inactive in assay [15], in [16], in [17] and in assay [18]. Also, the AC50 in [11] is 31 µM (active); in assay [12], 31.1 µM (active).

For the compound `O=c1[nH]sc2ccccc12`, the AC50 is 0.0259 µM (active) in assay [6]; 0.0286 µM (active) in [7]; 34.3 µM (active) in [11]; 20 µM (active) in assay [12]; 7.94 µM (active) in [17]; 0.0302 µM (active) in assay [18]. Moreover, the result in assay [3], in assay [4], in assay [5], in assay [8], in assay [9] and in assay [10] was inactive. The outcome in assay [13], in [14], in assay [15] and in assay [16] was inactive.

The AC50 is the concentration giving half of the maximal activity seen.
